# Active and inactive are the calls of the source. How the source made its calls: active means hit-call score of the fitted dose curve at least 0.9, where 1 is the maximum; inactive means score below 0.9.
# Experiment: BSK_BT_PBMCCytotoxicity: PBMC Cytotoxicity Assessment in the BioMAP Diversity Plus: BT Assay (AID 2284225)
# Conditions: primary human B cells with PBMC
# Protocol: BSK_BT is a cell-based, multiplexed-readout assay that uses B cell and peripheral blood mononuclear cells, a human vascular primary cell co-culture, with measurements taken at 24 hours after chemical dosing in a microplate: 96-well plate.BSK_BT_PBMCCytotoxicity is an assay component measured in the BSK_BT assay. It measures dehydrogenase activity, a form of viability reporter, as detected with fluorescence intensity signals by Alamar Blue Reduction technology.Data from the assay component BSK_BT_PBMCCytotoxicity was analyzed at the endpoint, BSK_BT_PBMCCytotoxicity, in the positive analysis fitting direction relative to DMSO as the negative control and baseline of activity. Using a type of viability reporter, gain or loss-of-signal activity can be used to understand cellular changes in viability. To generalize the intended target to other relatable targets, this assay endpoint is annotated to the 'cell cycle' intended target family, where the subfamily is 'cytotoxicity'.
# The levels of cell surface (or secreted, indicated by the prefix "s") biomarker endpoints were measured by ELISA. Overt cytotoxicity to cells in confluent adherent cultures (all systems other than the BT system) was assessed by measuring total protein levels using sulforhodamine B (SRB) staining in parallel cultures at the time of biomarker measurements, indicated as SRB endpoints. For proliferation assays for adherent cell types, individual cell types are cultured at sub-confluence and relative cell numbers quantified by SRB staining at time points optimized for each system (48 h: 3C and CASM3C systems; 72 h: BT and HDF3CGF systems; 96 h: SAg system). SRB was performed by staining cells with 0.1% SRB after fixation with 10% TCA and reading wells at 560 nm.Viability and proliferation of PBMC (T cells) was quantified by Alamar Blue reduction for the SAg and BT systems. For PBMC viability (referred to as PBMC Cytotoxicity within the assay endpoint names), cells were plated (75,000/well in a 96-well plate) and then chemical samples added for 1 h before addition of activators, SEB and TSST-1 (20 ng/mL final concentration each). Cells were incubated for 90 h. Then, Alamar Blue (20 uL/well) (Invitrogen, Cat DAL1100) was added for 6 h, and the plates were read with a fluorescence microplate reader at 546/580 nm (excitation/emission). For PBMC proliferation, cells were plated and activated as above but incubated for only 16 h prior to addition of Alamar Blue. Plates were read after 6 h.
SMILES,outcome,AC50
C=CC(=O)NC(C)(C)C,inactive,
O=C(Oc1ccccc1)c1ccccc1C(=O)Oc1ccccc1,,20 µM (active)
Nc1cccc(N)n1,inactive,
CCNc1nc(NC(C)(C)C)nc(OC)n1,inactive,
CC/C=C\C/C=C\C/C=C\CCCCCCCC(=O)OC,,17.4 µM (active)
C=CC(=O)OCC(C)OCC(C)OCC(C)OC(=O)C=C (stereo not given),,13.1 µM (active)
C=CC(=O)NCOCCCC,inactive,
CCc1cccc(C)c1N(C(=O)CS(=O)(=O)O)C(C)COC (stereo not given),inactive,
C=CCCCCCCCCC=O,inactive,
Clc1cc(Cl)c(Cl)c(Cl)c1Cl,inactive,
CC(Cl)COP(=O)(OCC(C)Cl)OCC(C)Cl (stereo not given),inactive,
O=C1CCCCCCCCCCC1,inactive,
COc1ccc(C(=O)c2ccccc2)c(O)c1,inactive,
CC(C)[N+](C)(CCOC(=O)C1c2ccccc2Oc2ccccc21)C(C)C,inactive,
CCCCCC1=CCCC1=O,inactive,
CCCCCCCO,inactive,
CCOC(=O)C1=NOC(c2ccccc2)(c2ccccc2)C1,inactive,
CCOC(=O)C1=NN(c2ccc(Cl)cc2Cl)C(C)(C(=O)OCC)C1 (stereo not given),inactive,
Fc1ccc(Br)cc1,inactive,
CC=C(C)C(C)=O,inactive,

SMILES,outcome,AC50
O=C(Cl)c1c(Cl)c(Cl)c(C(=O)Cl)c(Cl)c1Cl,inactive,
CC1=CC=C(C(C)C)CC1,inactive,
C=CC(=O)OCCCCCCCC(C)C,inactive,
CCN1CN(CC)CN(CC)C1,inactive,
CC(C)c1cccc(C(C)C)c1N,inactive,
CCOC(=O)/C=C\C(=O)OCC,inactive,
CCCCCCCCC(CO)CCCCCC (stereo not given),inactive,
CC(c1cc(C(C)(C)C)cc(C(C)(C)C)c1O)c1cc(C(C)(C)C)cc(C(C)(C)C)c1O,,30.2 µM (active)
CCCCCCOC(=O)CCCCC(=O)OCCCCCC,inactive,
COC(OC)(C(=O)c1ccccc1)c1ccccc1,inactive,
CC=C(C)C=CC=C(C)C,,19.9 µM (active)
CC(C)CCCCCOC(=O)CS,inactive,
Oc1c(Cl)cc(Cl)c(Cl)c1Cl,inactive,
O=C1CCCCCCCCCCCN1,inactive,
CC/C=C\CCOC(=O)c1ccccc1O,inactive,
CCCCCCCCCCCC(C)=O,inactive,
CCCCCCC=O,inactive,
Cc1c(O)cccc1O,inactive,
Oc1ccc(/C=C/c2cc(O)cc(O)c2)cc1,inactive,
c1ccc2sc(SSN3CCOCC3)nc2c1,,13.2 µM (active)

# — PubChem BioAssay (EPA / NIEHS)
